Most compounds without a hit are left out; they make up all but 6% or so of the library.
D1 PAM: human D1 dopamine receptor positive modulation | P21728 | HEK293 TREx D1 cells, calcium flux, dopamine EC20 potentiation | potentiation, % at 10 µM | hit rate 0.036% among 360,000; in the data active = potentiation above about 30%; also: 0% is about no effect
D1 antagonist: blocks dopamine activation of the human D1 receptor; P21728; HEK293 TREx D1 cells, calcium flux, dopamine EC80; hits give low values; activity change, negative = inhibition, % at 10 µM; hit rate 3.2% among 360,000; AID 504652; in the data active = activity change below about -30%; also: % is scaled to controls: 0 for no effect and ±100 for the full control effect
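Calcium flux readout: force-coupled, inducible Hek293 Trex D1 line, cells induced overnight at 30 C with tetracycline, dye-loaded 30–90 min at RT. Antagonism scored against EC80 dopamine challenge given 180 s after compound.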
D1 ag: activates the human D1 dopamine receptor. HEK293 T-REx D1 cells, calcium flux, agonist mode. activation, % at 2 µM. hit rate 1% among 360,000; in the data active = activation above about 30%; also: 0% is about no effect
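Agonism was scored from calcium flux recorded over 180 s (1 read/s) after pintool compound addition, following a 10-cycle baseline. Cells were inducible force-coupled HEK293 TREx D1, plated overnight at 30 C and loaded with no-wash calcium dye.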
D3 ag: activates the human D3 dopamine receptor. P35462. D3R DiscoveRx beta-arrestin cells, luminescence, 90 min. max activation, %. hit rate 0.58% among 410,000; in the data active = max activation above about 30%; also: 0% is about no effect
Target sequence (P35462 whole entry, looked up): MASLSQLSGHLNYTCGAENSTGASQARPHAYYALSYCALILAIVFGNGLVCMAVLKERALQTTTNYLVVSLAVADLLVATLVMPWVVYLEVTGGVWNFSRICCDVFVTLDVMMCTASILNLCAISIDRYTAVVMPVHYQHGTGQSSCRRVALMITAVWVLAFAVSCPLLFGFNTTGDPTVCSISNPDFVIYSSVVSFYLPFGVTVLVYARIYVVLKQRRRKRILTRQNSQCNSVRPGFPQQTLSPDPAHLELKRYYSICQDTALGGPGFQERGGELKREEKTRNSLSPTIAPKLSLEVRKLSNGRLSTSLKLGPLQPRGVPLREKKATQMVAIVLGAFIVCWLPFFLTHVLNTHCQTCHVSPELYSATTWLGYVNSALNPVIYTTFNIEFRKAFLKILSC
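Agonist-mode cell screen: cells plated at 1500/well and incubated overnight at 37 °C, then exposed to library compounds for 90 min at 37 °C. Detection reagent was added for 30–60 min at room temperature, and luminescence was read.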
D3 antag: antagonists of human D3 dopamine receptor | P35462 | D3R cells, DiscoveRx beta-arrestin luminescence, antagonist mode; hits give low values | max response, negative = inhibition, % | hit rate 2.5% among 360,000 | AID 652054; in the data active = max response below about -50%; inconclusive = no clear call, values can overlap the other calls; also: % is scaled to controls: 0 for no effect and ±100 for the full control effect
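Cells expressing the human receptor were seeded at 1500 cells/well, incubated overnight at 37 degrees C in 5% CO2, then exposed to library compounds with dopamine controls for 90 minutes at 37 degrees C before luminescent detection.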
* marks the source's active call; other numbers are inactive results; ? = inconclusive; . = no result given; ! = a repeat was not active.

SMILES | D1 PAM | D1 antagonist | D1 ag | D3 ag | D3 antag
COc1ccc(C(=O)N[C@H](C(=O)NC2CCCCC2)C(C)C)cc1 | . | . | . | -8 | -15
Cn1c(=O)n(Cc2ccc(F)cc2)c(=O)c2c1nc1n2CCCN1C1CCCCC1 | -1 | 2 | 0 | 1 | -99*
O=C(CSc1ccc2c(c1)OCCO2)Nc1ccc(Br)cc1 | -2 | -22 | 4 | 7 | -63*
O[C@@H]1CO[C@H]2[C@@H]1OC[C@@H]2O | . | . | . | 1 | .
COc1cc(OC)cc(-c2nc3n(n2)C(c2ccccc2F)C(C(=O)Nc2cccnc2)=C(C)N3)c1 (configuration not stated) | -2 | 2 | 2 | -6 | .
Cc1cccc(-c2nc(S(=O)(=O)c3ccc(F)cc3)c(NCCCN3CCOCC3)o2)c1 | -3 | 16 | 22 | -12 | -73*
COc1ccc2c(CNCc3cccs3)c(C(=O)O)n(Cc3ccccc3C)c2c1 | 6 | 8 | 1 | -20 | .
Cc1ccccc1CNC(=O)Nc1ccc2c(c1)N(C)C(=O)c1ccccc1S2 | -3 | -38* | 1 | 5 | .
O=C(NCc1ccccc1F)c1ccc(CN2CC(=O)N3CCCCC3C2=O)cc1 (configuration not stated) | 6 | -1 | 0 | -9 | .
C/C(=N\NS(=O)(=O)c1ccc(Cl)c([N+](=O)[O-])c1)c1cc2ccccc2o1 | -3 | -6 | 1 | 3 | -98*
Cc1[nH]n(-c2ccccc2)c(=O)c1N=Nc1ccc2c(c1)OCO2 | -9 | -35* | 1 | 9 | 16
CN(C)c1ccc(/C=C/C(=O)c2cccnc2)cc1 | -9 | 0 | 176* | -7 | -11
O=C1c2ccccc2C(=O)N1CC#CCN1CCN(C(c2ccccc2)c2ccccc2)CC1 | 3 | 23 | 0 | -18 | -88*
O=C(NCCCc1nc2ccccc2n1Cc1ccccc1F)c1ccco1 | 3 | -16 | -3 | 6 | .
CC1CC(C)CN(CCOc2ccc(Cl)cc2Cl)C1 (configuration not stated) | -23 | -28 | 10 | -2 | -97*
Clc1ccc(Cl)c(OCCCCNCc2ccccc2)c1 | -7 | -58* | 81* | -13 | -69*
NCCc1nc2cccnc2n1-c1ccccc1 | 0 | 18 | 0 | 4 | .
Cc1cc(C(=O)N/N=C/c2ccc([N+](=O)[O-])cc2)c2ccccc2n1 | -7 | -13 | 2 | -1 | -4
CCOc1cccc(C(=O)NC(=S)Nc2ccc(N3CCN(CC)CC3)cc2)c1 | -13 | -44* | 19 | -11 | -6
Nc1ccc2c(c1)C(=O)Cc1ccccc1S2 | -6 | 9 | 3 | 2 | 2
Cc1cc2nc(-c3ccc[nH]c3=O)[nH]c2cc1C | -9 | -65* | 1 | -2 | -17
Cc1ccc(C)c(NC(=O)CCc2nc3cccnc3n2Cc2cccs2)c1 | 1 | -15 | -1 | -8 | .
O=C(Nc1ccc(F)cc1)c1nc(S(=O)(=O)Cc2ccccc2)ncc1Cl | -2 | -51* | 2 | -22 | -110*
Clc1cccc(Cl)c1CNCCCSc1ncccn1 | -7 | -13 | 2 | -6 | -3
Oc1ccccc1N1CCN(Cc2ncc(-c3ccccc3)o2)CC1 | -2 | 10 | 20 | -6 | -58*
SMILES | D1 PAM | D1 antagonist | D1 ag | D3 ag | D3 antag
Cc1ccc(NC(=O)CSc2nc(=O)n3cc(C)ccc3n2)c(C)c1 | -6 | -35* | 3 | 5 | 5
CCC1=NN2C(=N)/C(=C/c3cc(C)n(Cc4ccccc4)c3C)C(=O)N=C2S1 | -11 | -51* | 66* | 1 | -6
O=C(NC1CCCCC1)Sc1ccc(Cl)cc1 | -7 | -28 | 1 | 0 | -91*
Cc1cccc(-c2nc3c(C#N)c[nH]n3c2NC2CCCCC2)c1 | -1 | 1 | 3 | 1 | .
COc1ccc(NC(=O)CN2CCc3ccccc3C2)cc1OC | -2 | -6 | 8 | -12 | -8
O=C(CNCCO)N1N=C(c2cccs2)CC1c1cccs1 (configuration not stated) | 5 | -5 | 3 | 2 | 9
c1ccc(-c2noc(CN3CCN(c4cnccn4)CC3)n2)cc1 | -5 | -9 | 2 | 12 | 1
Cc1ccc(C(=O)CN(CCC(=O)O)C(=O)c2ccncc2)cc1 | 7 | 4 | 6 | 31* | 28
O=C(Nc1cccc([N+](=O)[O-])c1)c1ccc2ccccc2c1O | -8 | -33* | 23 | -4 | ?
COc1ccc2cc(C(=O)Nc3ccc(O)cc3)sc(=O)c2c1OC | -10 | -1 | -2 | -25 | -21
c1ccc(CN2CCN(C3CCCSc4ccccc43)CC2)cc1 (configuration not stated) | . | . | . | -48 | -85*
Cc1cc(C=C2C(=O)c3ccccc3C2=O)c(C)n1-c1ccc(C(=O)O)cc1 | -2 | 9 | 2 | 1 | -10
CC(=O)Nc1cccc2c1C(=O)N(c1cccc(OC(C)=O)c1)C2=O | -5 | 23 | 11 | -6 | -1
COc1ccc(CCNC(=O)CCc2cn(Cc3ccccc3Cl)c3ccccc23)c(OC)c1 | -2 | -36* | 4 | -15 | .
Cc1ccc(-n2cnc3cc(C(=O)NC4CCCCCC4)ccc32)cc1Cl | 0 | -5 | 1 | -16 | .
COc1ccccc1N1CCN(C(=O)Cn2c(=O)n3nc(-c4cccc(C)c4)nc3c3ccccc32)CC1 | 5 | . | 0 | 3 | .
COC(=O)c1sc(-c2ccc(C(C)(C)C)cc2)cc1NC(=O)COCC(=O)O | -4 | -39* | 58* | 6 | 1
Cc1ccc(OCCN2C(=O)c3ccccc3C2=O)c([N+](=O)[O-])c1 | -3 | 6 | 9 | -17 | -69*
COc1cccc(-c2nc3c(C#N)c[nH]n3c2NC2CCCCC2)c1 | -2 | -37* | 3 | -2 | .
N#CC1=C(N)OC2=C(CCC/C2=C/c2ccoc2)C1c1ccoc1 (configuration not stated) | 1 | 3 | 10 | . | .
COc1ccc(S(=O)(=O)Nc2ccc3oc4ncccc4c(=O)c3c2)cc1OC | -4 | -15 | 1 | -5 | 0
CN(C)S(=O)(=O)c1cccc(NC(=O)Cc2ccc(Cl)cc2)c1 | -6 | -32* | 21 | -4 | 10
CCOc1ccc(OCC)c(NC(=O)C(NS(=O)(=O)c2ccc(Br)s2)c2ccccc2)c1 (configuration not stated) | -4 | -13 | 2 | 6 | .
CSc1ncccc1C(=O)NCC(c1cccs1)N1CCOCC1 (configuration not stated) | -3 | -80* | 3 | -2 | 2
CCOc1ccc2nc(N(CCCN(C)C)C(=O)c3ccc4c(c3)CCCC4)sc2c1 | -10 | -25 | 24 | -23 | -84*
COc1ccc(C(=O)c2c(C)c3ccccc3n2CC(O)CNC(C)C)cc1 (configuration not stated) | 0 | -20 | 60* | -7 | -17
Cc1ccc(Cn2c(=O)n(-c3cccc(C(F)(F)F)c3)c(=O)c3c(C)c(C)sc32)c(C)c1 | 2 | -8 | 0 | -5 | .

Screening data (PubChem BioAssay)
